In ChEMBL document CHEMBL1201862, “PubChem BioAssay data set” (2004):

species on record: Homo sapiens; experiment: Quantitative High-Throughput Screen for Compounds Blocking the Interaction Between CBF-beta and RUNX1 for the Treatment of Acute Myeloid Leukemia: Summary. [Related pubchem assays (depositor defined):AID1477, AID504370, AID504374, AID504375]; format: functional

Potency, active:
COC(=O)c1ccc(C)c(-n2c(C)cc(C=O)c2C)c1 0.112 µM
c1coc(-c2ccnc3ncnn23)c1 0.1 µM
COc1cc([N+](=O)[O-])cc(/C=N/NC(=O)c2ccc(C)nc2)c1O 0.141 µM
O=C(O)c1cccc(NC(=S)N/N=C/c2cccc(O)c2)c1 0.141 µM
NNc1nc2cccnc2n(CCNc2ncc(C(F)(F)F)cc2Cl)c1=O 0.126 µM
O=C1C2C3C=CC(C4CC34)C2C(=O)N1/N=C/c1cccs1 (stereo not given) 0.112 µM
COC(=O)c1ccc(N=NNc2ccc(C(=O)OC)cc2)cc1 0.112 µM
N[C@@H](CCCCNC(=O)CCCC[C@@H]1SC[C@H]2NC(=O)N[C@H]12)C(=O)O 0.398 µM
CCOc1ccc(CN(C)CC(=O)Nc2cc(C)c(C)cc2[N+](=O)[O-])cc1.CN(C)C=O 0.141 µM
CN1CCCN(C(=O)/C=C/c2ccc(Cl)cc2Cl)CC1 0.126 µM
